ClpP mod: qHTS Assay for Activators of ClpP | ATP-dependent Clp protease proteolytic subunit (Bacillus subtilis (strain 168)), P80244 | purified B. subtilis ClpP, FRET peptide cleavage, 20 min | Potency, µM (titrated, usually from 57.5 µM) | actives 1.9% (n = 340,000) | AID 651965, 2013; active = well fitted falling curve with a large enough effect; inconclusive = small, poorly fitted or top-dose-only effect; inactive = no such curve, though single readings can be large or run the other way; note: the source files actives as falling curves though it sought activators and does not explain the sign; nearly all actives have a fitted effect of over 65% in size
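FRET quenching reversal measured ClpP activation: 10 microg/mL B. subtilis ClpP at pH 8 with the FRET-FV decapeptide, read at 430 nm after 320 nm excitation. The 20-min minus 0-min signal was scaled between DMSO/no-enzyme wells and ADEP (5.8 microM final).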
DT40 TDP1 no CPT: qHTS for Inhibitors of human tyrosyl-DNA phosphodiesterase 1 (TDP1): qHTS in cells in absence of CPT | actives 15% (n = 420,000) | DT40 Tdp1-/- hTDP1 cells, no CPT, ATP luminescence, 48 h | AID 686978, 2013 | Potency, µM (top dose mostly 46.2 µM), actives largely listed as inhibitors; note: nearly all actives have a fitted effect of over 55% in size
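Readout: luminescence from CellTiter-Glo after 30 min in the dark at RT. Cells: DT40 Tdp1-/- with stable hTDP1, 400/well. Exposure: compounds alone, ≥48 hr, 37 °C.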
DT40 TDP1 CPT: growth inhibition of DT40 Tdp1-/-;hTDP1 cells with camptothecin (screen for TDP1 inhibitors); chicken DT40 Tdp1-/-;hTDP1 cells + 20 nM CPT, ATP luminescence, 48 h; Potency, µM (top dose mostly 46.2 µM), most hits filed as inhibitors; actives 12% (n = 420,000); AID 686979; note: nearly all actives have a fitted effect of over 55% in size
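Chicken DT40 Tdp1-/- cells complemented with human TDP1, 400 cells/well, exposed to compounds plus 20 nM camptothecin for at least 48 h at 37 C; viability read as ATP content by CellTiter-Glo luminescence.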
TDP1 inh: inhibitors of human tyrosyl-DNA phosphodiesterase TDP1; recombinant TDP1, AlphaScreen DNA substrate cleavage; Potency, µM (doses to about 130 µM), most hits filed as inhibitors; actives 0.28% (n = 350,000); AID 485290; note: nearly all actives have a fitted effect of over 40% in size
Target sequence (Q9NUW8 whole entry, looked up): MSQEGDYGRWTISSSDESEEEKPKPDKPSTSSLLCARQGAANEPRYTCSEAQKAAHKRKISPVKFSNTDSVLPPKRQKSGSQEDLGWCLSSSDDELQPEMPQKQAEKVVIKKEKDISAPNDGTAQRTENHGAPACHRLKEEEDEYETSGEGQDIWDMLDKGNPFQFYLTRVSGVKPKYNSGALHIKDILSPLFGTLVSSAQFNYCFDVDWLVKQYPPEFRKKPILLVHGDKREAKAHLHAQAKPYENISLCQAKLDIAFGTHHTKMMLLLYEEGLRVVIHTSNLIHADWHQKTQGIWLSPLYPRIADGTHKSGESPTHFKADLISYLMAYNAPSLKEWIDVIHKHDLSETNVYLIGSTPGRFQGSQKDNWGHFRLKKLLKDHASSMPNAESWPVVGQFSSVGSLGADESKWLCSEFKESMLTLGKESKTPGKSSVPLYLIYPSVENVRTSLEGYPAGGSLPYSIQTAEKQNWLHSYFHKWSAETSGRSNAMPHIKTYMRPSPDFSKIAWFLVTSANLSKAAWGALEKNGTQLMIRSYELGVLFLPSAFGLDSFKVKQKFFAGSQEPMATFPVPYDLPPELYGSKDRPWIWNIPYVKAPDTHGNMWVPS
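Recombinant E. coli-expressed Tdp1 (1 nM) preincubated with compound 15 min at RT, then 5'-biotin/3'-phosphotyrosine-FITC DNA substrate (15 nM) added for 5 min. AlphaScreen beads (10 ug/ml) added, 10 min RT; tyrosine-FITC cleavage read as signal loss.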
Large screens that a line does not name were inactive. In the library only some 17% were active in any assay of this set; here they are far more common. Unless noted, calls come from the whole dose curve; as a rule, active = well fitted curve in the direction sought with a large enough effect; inconclusive = small, poorly fitted or top-dose-only effect, or another doubt; inactive = no such curve, though single readings can be large; an effect the other way counts as inactive or inconclusive.

CCCCNC(=O)OCC(CC)NC(=O)OC(C)C (configuration not stated)	ClpP mod 28µM
COc1ccc(CCNC(=O)COC(=O)C2CC2)cc1OC	none
O=C1CCc2cc(S(=O)(=O)Nc3cccc(F)c3)ccc2N1	none (no result: ClpP mod, DT40 TDP1 no CPT, DT40 TDP1 CPT)
COc1ccccc1OCC(=O)Nc1oc(-c2ccccc2)c(-c2ccccc2)c1C#N	ClpP mod inconclusive
Cc1ccc(-c2nc(S(=O)(=O)c3ccc(C)cc3)c(N(C)C)o2)cc1	DT40 TDP1 no CPT 23µM, DT40 TDP1 CPT inconclusive
CC(=O)c1cc(-c2ccccc2)n(CCC(=O)Nc2cc(C)cc(C)c2)c1C	DT40 TDP1 no CPT inconclusive, DT40 TDP1 CPT inconclusive
Cc1ccnn1CC(=O)N/N=C/c1ccc([N+](=O)[O-])s1	DT40 TDP1 no CPT 23µM, DT40 TDP1 CPT 26µM
Cc1ccc(Cn2c(SCC(=O)C(C)(C)C)nc3ccsc3c2=O)cc1	DT40 TDP1 no CPT 14.6µM, DT40 TDP1 CPT 20.6µM
COc1ccccc1CNS(=O)(=O)c1ccc2c(c1)CC(C)N2C(C)=O (configuration not stated)	DT40 TDP1 no CPT 18.4µM, DT40 TDP1 CPT inconclusive
CNC(=S)N/N=C/c1cn(CCOc2cccc(OC)c2)c2ccccc12	DT40 TDP1 no CPT 13µM, DT40 TDP1 CPT 8.2µM
COc1cc(NC(=O)C(c2ccccc2)c2ccccc2)c(C(=O)O)cc1OC	none
CCOC(=O)c1ccc(N2CCN(c3ccccc3F)CC2)c(NC(=O)Nc2cccc(OC)c2)c1	ClpP mod 25µM, DT40 TDP1 no CPT 5.8µM, DT40 TDP1 CPT 13µM
COc1ccc(C(O)(CCC(C)C)C(CN2CCOCC2)c2ccccc2)cc1 (configuration not stated)	DT40 TDP1 no CPT 21µM, DT40 TDP1 CPT 23µM (no result: TDP1 inh)
Cc1ccc(OCCC(=O)OCC(=O)c2ccc3c(c2)NC(=O)CO3)cc1	none
CCOC(=O)N1CCN(C(=O)COc2cccc3c2CCN(Cc2cccc(C)c2)C3=O)CC1	DT40 TDP1 no CPT 15µM, DT40 TDP1 CPT 23µM
c1ccc(-c2cn(-c3ccccc3)c3ncnc(NCCCN4CCOCC4)c23)cc1	DT40 TDP1 no CPT inconclusive, DT40 TDP1 CPT inconclusive (no result: ClpP mod)
COc1ccc(-c2nn(Cc3ccccc3)cc2C(=O)N2CCN(c3ccccn3)CC2)cc1OC	ClpP mod inconclusive
CN(C)S(=O)(=O)c1cccc(C(=O)Nc2ccccc2[N+](=O)[O-])c1	DT40 TDP1 no CPT inconclusive, DT40 TDP1 CPT inconclusive
COc1ccc(/C=C/C(=O)N2CCc3c(cnc(C)c3CNC(=O)c3ccsc3)C2)cc1OC	none (no result: ClpP mod, TDP1 inh)
O=C(N/N=C/c1ccc(O)cc1)c1cncc(Br)c1	none (no result: TDP1 inh)
N#CCC(=O)Nc1ccc(C(=O)OCC(=O)N(C2CCCCC2)C2CCCCC2)cc1	DT40 TDP1 CPT inconclusive (no result: TDP1 inh)
N#Cc1nc(COc2ccccc2)oc1N1CCN(Cc2ccccc2)CC1	DT40 TDP1 no CPT inconclusive, DT40 TDP1 CPT inconclusive
CNC(=S)N/N=C/c1cn(CCOc2ccccc2OC)c2ccccc12	DT40 TDP1 no CPT 6.5µM, DT40 TDP1 CPT 3.7µM
O=C(Nc1ccc(Cl)cc1)N1CCC(c2nc(-c3ccccc3Cl)no2)CC1	DT40 TDP1 no CPT 18.4µM, DT40 TDP1 CPT 23.1µM
COc1cccc(-c2nn(C)c3sc(C(=O)NCc4ccc(C)o4)cc23)c1	ClpP mod inconclusive, DT40 TDP1 no CPT 23.1µM, DT40 TDP1 CPT inconclusive
COc1c(O)cc2oc(-c3ccc(O)cc3)cc(=O)c2c1O	DT40 TDP1 no CPT inconclusive, DT40 TDP1 CPT 29µM
CN(C)CCNC(=O)c1cc2c(s1)-c1ccc(Cl)cc1SC2	DT40 TDP1 no CPT 8.2µM, DT40 TDP1 CPT 2.6µM (no result: TDP1 inh)
CCc1cccc(NC(=O)c2sc3nc[nH]c(=O)c3c2C)c1	DT40 TDP1 no CPT 21µM, DT40 TDP1 CPT inconclusive
CCOc1ccc(NC(=O)CSc2nc(-c3ccc(OC)cc3)nc3c2Cc2c(CO)cnc(C)c2O3)cc1	none
CN1CCN(S(=O)(=O)c2ccc([N+](=O)[O-])cc2)CC1	none (no result: TDP1 inh)
CCCc1[nH]n(-c2ccc([N+](=O)[O-])cc2)c(=O)c1C=NCCc1ccc(OC)c(OC)c1	DT40 TDP1 no CPT inconclusive, DT40 TDP1 CPT inconclusive
